JMJD2A Tudor inh: inhibitors of human JMJD2A Tudor domain. O75164. AlphaScreen JMJD2A-Tudor / H3K4me3 peptide binding. AID 504339. 390,000 compounds, 4.4% hits. Potency, µM (highest dose often 114 µM), without a hit: at the top dose activity change, negative = inhibition, hits mostly inhibitors; note: % is set by controls: 0 for no effect and ±100 for the full control effect; nearly all actives have a fitted effect of over 50% in size
HP1b chromo inh: inhibitors of HP1-beta chromodomain binding to methylated histone tails | P83916 | AlphaScreen HP1-beta / biotin-H3K9me3 peptide binding | Potency, µM (titrated, usually from 114 µM), without a hit: top-dose activity change, negative = inhibition, usual class: inhibitors | 390,000 compounds, 0.56% hits; note: nearly all actives have a fitted effect of over 70% in size
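AlphaScreen: HP1-beta (50 nM) preformed 30 min with biotin-H3(1-18)K9me3 peptide (50 nM) in PBS pH 7.4, 0.01% Tween-20. Compound added for 30 min at RT, then streptavidin donor/nickel chelate acceptor beads (10 ug/mL) for 30 min.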
Sfp PPTase inh: blocks B. subtilis Sfp PPTase activity. Potency, µM, inactives show largest response in the series, negative = inhibition, hits mostly inhibitors. Q9F4F7. 310,000 compounds, 3.5% hits. Biochemical Sfp PPTase activity, qHTS;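 note: the enzyme is Sfp with the accession as filed and its product quenches rhodamine fluorescence; 0% = enzyme reaction without inhibitor and -100% = no enzyme wells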
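Reaction rates are the 30-min fluorescence difference (ex 525, em 598 nm) in wells containing 15 nM Sfp, 5 uM rhodamine-CoA and 12.5 uM BHQ-2-YbbR at pH 7.6 with 10 mM MgCl2.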
PLK1 PBD block: PLK1 (human) polo-box domain binding inhibition; P53350; Plk1 PBD binding of FITC phosphopeptide, fluorescence polarization; Potency, µM, for the others: max response, negative = inhibition, most hits filed as inhibitors; 360,000 compounds, 2.8% hits; AID 720504; note: series mostly up to about 57 µM; % is set by controls: 0 for no effect and ±100 for the full control effect; nearly all actives have a fitted effect of over 65% in size
G9a inh: blocks human histone lysine methyltransferase G9a; Q96KQ7; G9a H3K9 monomethylation, AlphaScreen, 2 h; Potency, µM (series often up to 102 µM), for inactives: at the top dose activity, negative = inhibition, hits mostly inhibitors; 350,000 compounds, 8.8% hits; note: % is set by controls: 0 for no effect and ±100 for the full control effect; nearly all actives have a fitted effect of over 75% in size
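Chemiluminescent proximity detection of H3K9 monomethylation, read after 10 min bead incubation in the dark. Reaction: 20 nM G9a, 500 nM biotin-H3K9 peptide, 20 uM SAM cofactor, 2 h, room temperature, following 15 min enzyme-compound preincubation.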
BAZ2B block: blocks human BAZ2B | Q9UIF8 | AlphaScreen BAZ2B-H3K14Ac peptide displacement | Potency, µM (top dose mostly 114 µM), inactives show at the top dose activity change, negative = inhibition, most hits filed as inhibitors | 360,000 compounds, 4.4% hits | AID 504333; note: % is set by controls: 0 for no effect and ±100 for the full control effect; nearly all actives have a fitted effect of over 60% in size
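Protein-peptide AlphaScreen: BAZ2B 50 nM, b-H3K14Ac 50 nM, 1x PBS pH 7.4 + 0.01% Tween-20. Preincubation 30 min RT; cpd 30 min RT (top 110 uM); beads 20 min RT, light-protected.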
* hit, by the source's call; u = inconclusive; x = no result given; ! = repeats disagree; [ ] = remark or other dose. In the library only some 12% were active in any assay of this set; here they are far more common. Calls come from the whole dose curve; as a rule, active = well fitted curve in the direction sought with a large enough effect; inconclusive = small, poorly fitted or top-dose-only effect, or another doubt; inactive = no such curve, though single readings can be large; an effect the other way counts as inactive or inconclusive. Potency is the fitted concentration of half-maximal effect.

SMILES	JMJD2A Tudor inh	HP1b chromo inh	Sfp PPTase inh	PLK1 PBD block	G9a inh	BAZ2B block
CC1CN(Cc2nc3c(c(=O)n(C)c(=O)n3C)n2CCN2CCOCC2)CC(C)O1 (centres undefined)	-8.6%	54.7%	-19.8%	-15.2%	u	-7.8%
CCn1c(SCc2ccc(Cl)c(Cl)c2)nnc1C(C)NC(=O)c1ccc(OC)cc1 (centres undefined)	-13.1%	11.8%	26.8%	4.2%	22.0%[59 µM]	u
O=C(Oc1ccc(C(=S)N2CCOCC2)cc1)c1ccc(Br)cc1	-2.9%	48.9%	0.7%	0.7%	-5.7%[59 µM]	-5.7%
COc1ccc(NCCC(O)c2ccc(Cl)cc2)cc1 (centres undefined)	56.2µM*	u	-6.1%	-5.0%	u	44.7µM*
CC1CCCN(C(=O)c2cc(S(=O)(=O)N3CCCCC3)c[nH]2)C1 (centres undefined)	-21.4%	17.1%	14.2%	-3.8%	24.2%	-0.3%
CCOc1ccc(S(=O)(=O)N2CCOCC2)cc1NC(=O)CCOc1ccc(C(C)(C)C)cc1	-7.6%	1.0%	x	-3.9%	7.0%	-6.3%
Cc1noc(C)c1C(=O)N1CCC2(CC1)CN(c1cccc(-c3ccccc3)c1)C2	x	x	-3.7%	x	-3.6%[12.7 µM]	x
Nc1nc(=S)c2[nH]cnc2[nH]1	5.62µM*	4.9%	-92.0%	-5.9%	2.24µM*	-35.6%
O=C(NCCCSc1ccccc1)c1cccnc1	2.1%	37.3%	14.7%	-2.0%	28.2µM*	-35.3%
Cc1cccc(N2CCN(C(=O)C(C)C)CC2)c1C	-9.9%[11.4 µM]	-1.4%	13.2%	29.9µM*	-20.9%	7.5%
O=c1c2ccccc2nc(/C=C/c2cccnc2)n1CCc1ccccc1	17.8µM*	-23.0%	-9.8%	5.1%	50.1µM*	35.5µM*
CCS(=O)(=O)N1CCN(Cc2c[nH]c3ccccc23)CC1	1.12µM*	u	-10.5%	4.7%	14.1µM*	56.2µM*
CC1=CC(=NOC(=O)/C=C/c2ccccc2)C=C(C)C1=O	-27.1%	-21.2%	-18.9%	18.9µM*	29.7%[0.501 µM]	12.6µM*
Nc1ccc(OCc2ccccc2)cc1	u	-14.6%	11.7%	-7.4%	11.2µM*	u
CC12CCC(C(=O)N(CSC(=S)N/N=C\c3ccccc3)C1=O)C2(C)C (centres undefined)	-28.2%[11.4 µM]	-3.0%	29.3%	3.36µM*	-9.4%[59 µM]	-32.4%
COc1ccc(/C=C2\SC(=Nc3ccccc3)NC2=O)cc1	x	x	-3.7%	x	x	0.5%
O=C(Nc1nccs1)C1CCN(S(=O)(=O)c2cccnc2)CC1	-13.1%	36.9%	-4.3%	1.7%	19.4%	-2.9%
O=C(O)c1cc(S(=O)(=O)Nc2ccc3cn[nH]c3c2)ccc1Cl	89.1µM*	u	x	-2.7%	x	x
COc1ccc(/C(C)=N/Nc2ccccc2Cl)c(O)c1	u	-18.3%	u	-5.0%	1µM*	u
Cc1ccc(NC(=S)Nc2ccccn2)c(C)c1	-17.0%	15.4%	-2.2%	u	u	-34.1%
Cc1ccc(C(=O)[C@@H]2[C@H]3C4COC(O4)C(=O)[C@@H]3[C@H]3C=Cc4ccccc4N32)cc1 (some centres undefined)	x	x	-27.6%	x	x	x
COc1cccc(NC(=O)NCCCN2CCN(c3ccc(F)cc3)CC2)c1	-27.9%	-14.0%	5.6%	-10.6%	4.8%	-30.4%
CC1(C)CC(=O)C(C(C2=C(O)CC(C)(C)CC2=O)c2ccc(Cl)c([N+](=O)[O-])c2)C(=O)C1 (centres undefined)	-10.5%	23.8%	24.4%	-10.5%	u	-25.6%
Cc1c(O)c2ccccc2n(-c2ccccc2)c1=O	-0.7%	12.5%	x	0.0%	x	x
NC(=O)c1ccc([N+](=O)[O-])cc1SCc1ccccc1	-29.2%	17.3%	-10.6%	-21.7%	39.8µM*	u
SMILES	JMJD2A Tudor inh	HP1b chromo inh	Sfp PPTase inh	PLK1 PBD block	G9a inh	BAZ2B block
Cc1ccc(CN2CCSc3ccc(C(=O)NCc4ccco4)cc32)cc1	-31.9%	-9.1%	7.2%	-9.4%	70.8µM*	-18.1%
CCS(=O)(=O)c1ncc(Cl)c(C(=O)N2CCN(c3cccc(Cl)c3)CC2)n1	-30.6%	8.2%	x	x	12.6µM*	-10.9%
CCOc1ccc(CN(C)CCc2ccccn2)cc1	17.8µM*	25.1µM*	u	-5.9%	17.8µM*	56.2µM*
C/C(CC(=O)Nc1cccc2c1CCCC2)=N\NC(=O)c1ccccc1N	-20.9%	6.2%	-1.7%	-6.3%	9.8%[2.33 µM]	13.2%
CC(C)c1ccc(Nc2nnc(SCC(=O)Nc3ncc(S(=O)(=O)c4ccc([N+](=O)[O-])cc4)s3)s2)cc1	-13.6%	13.5%	1.6%	42.3µM*	35.5µM*	-20.4%
CCC1(C)C(Nc2c(C)cccc2C)=NC(=S)N1c1ccc(NC(C)=O)cc1 (centres undefined)	-4.1%	44.5%	10.6%	0.7%	-47.9%	-2.4%
Nc1cc(OCc2ccccc2)ccc1OCc1ccccc1	u	-21.6%[57 µM]	x	3.7%	x	x
COc1cccc(S(=O)(=O)N(C)C[C@H]2Oc3ncc(Br)cc3C(=O)N([C@@H](C)CO)C[C@@H]2C)c1	x	x	x	-10.1%	x	x
C[n+]1ccc(C(=O)Nc2ccccc2Cl)cc1	u	-1.6%	4.4%	-27.1%	25.1µM*	u
O=C(O)c1cccc(Cn2c(Cl)c(/C=N/NC(=O)c3cccc(O)c3)sc2=O)c1	-14.0%	11.5%	15.8%	-4.2%	13.7%	0.8%
C[C@H](O)c1[nH]c2cc(F)ccc2c1[C@H](C)O	-34.5%	26.9%	-7.3%	-7.6%	x	0.7%[57.1 µM]
COc1ccc(NC(=O)c2c(C(=O)Nc3ccccc3)sc3nc(C)cc(=O)n23)cc1	-4.2%	29.4%	x	x	-8.1%[59 µM]	-3.6%
CCOc1ccccc1CNC(=O)c1cccn1-c1nnc(N2CCCC2)s1	-10.4%	20.7%	x	x	7.6%[59 µM]	-14.6%
O=C(NC1CCCC1)C1CCN(c2nccs2)CC1	-17.2%	7.6%	4.4%	-10.0%	19.2%[59 µM]	-3.4%
COc1ccccc1OCCCCn1c(-c2ccc(Cl)cc2)nc2ccccc2c1=O	10.0%	46.0%	x	x	-20.3%[59 µM]	6.0%
CN(C)S(=O)(=O)c1cccc(NC(=S)NCc2ccco2)c1	-33.8%	17.5%	u	6.3%	44.7µM*	x
Cc1c(Cl)ccc2c1NC(=O)C21NC(CCC(N)=O)[C@H]2C(=O)N(c3ccc(Cl)cc3)C(=O)[C@H]21 (some centres undefined)	-22.2%	59.7%	-15.2%	-13.6%	39.8µM*	0.5%
COC(=O)Cn1c(=O)c(=O)n(CC(=O)OC)c2ccccc21	-31.1%	-8.4%	17.1%	u	15.0%[59 µM]	-31.2%
COc1ccccc1CNC(=O)CCCNC(=O)Cn1cnc2sc(C)c(C)c2c1=O	-31.2%	2.2%	3.0%	0.2%	-9.7%	3.5%

Screening results: PubChem, National Center for Advancing Translational Sciences (NCATS)
